Screens as filed in PubChem.
ssDAF-12 act: activates DAF-12 receptor from parasite S. stercoralis. HEK293 ssDAF-12/GRIP1 lit1-tk-luc reporter, luminescence; % of 3 µM dafachronic acid response. activation, % at 6.8 µM. 1% of 370,000 active;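 active means activation above the mean over all tested compounds plus 3 SD, cut at about 0.9% in these data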;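 further: 0% = DMSO-only wells and 100% = 3 µM delta7-dafachronic acid wells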
DAX1 inh-1: DAX1 (NR0B1) inhibition, primary screen; HEK293T StAR-luciferase reporter, SF-1/DAX-1 repression relief; inhibition, % at 6.8 µM; 1.1% of 370,000 active; AID 652010;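 active means inhibition above the mean over all tested compounds plus 3 SD, cut at about 3.6% in these data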;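 further: 0% = DAX-1 cells with DMSO and 100% = cells lacking DAX-1 with DMSO; higher inhibition means more luminescence from relief of DAX-1 repression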
DAX1 inh-2: inhibits human nuclear receptor DAX1; 0.99% of 340,000 active; inhibition, % at 6.75 µM; P51843; HEK293 Gal4-DAX1 luciferase reporter, luminescence; AID 504766;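 active means inhibition above the mean over all tested compounds plus 3 SD, cut at about 4.2% in these data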;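 further: 0% = DAX1-transfected cells with DMSO and 100% = empty-vector control cells with DMSO; inhibition shows as a rise in luminescence from relieved DAX1 repression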
hcDAF-12 act: activates DAF-12 receptor from parasite H. contortus; HEK293 hcDAF-12 lit1-tk-luc reporter, luminescence; 0% DMSO, 100% Δ7-dafachronic acid; activation, % at 6.8 µM; 1.4% of 370,000 active;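 active means activation above the mean of all tested compounds plus 3 SD, cut at about 5.5% in these data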;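 further: 100% = response to 3 µM Δ7-dafachronic acid high control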
hgDAF12 agonist: hgDAF-12 agonism, primary luciferase screen. HEK293 GAL4-hgDAF12 UAS-luciferase reporter, agonist luminescence; normalized to butyrate control. 1.8% of 370,000 active. activation, % at 6.8 µM. AID 687014;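 active means activation above a cutoff set at the mean of all screened compounds plus 3 SD, cut at about 10% in these data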;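 further: 0% = DMSO wells and 100% = sodium butyrate wells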
LXRb hcDAF ctr: LXR-beta agonism as hcDAF-12 counter-screen | activation, % at 6.8 µM | shares compounds with hcDAF-12 act | 3,400 tested, under 10 active | AID 743027 | HEK293 Gal4-LXR tk-luc reporter, luminescence, 24 h; normalized: DMSO 0%, positive control 100%;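 active means mean percent activation of the reporter above a cutoff set as the average over tested compounds plus their standard deviation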
Target sequence (P55055 whole entry, looked up, the tested form may be a part): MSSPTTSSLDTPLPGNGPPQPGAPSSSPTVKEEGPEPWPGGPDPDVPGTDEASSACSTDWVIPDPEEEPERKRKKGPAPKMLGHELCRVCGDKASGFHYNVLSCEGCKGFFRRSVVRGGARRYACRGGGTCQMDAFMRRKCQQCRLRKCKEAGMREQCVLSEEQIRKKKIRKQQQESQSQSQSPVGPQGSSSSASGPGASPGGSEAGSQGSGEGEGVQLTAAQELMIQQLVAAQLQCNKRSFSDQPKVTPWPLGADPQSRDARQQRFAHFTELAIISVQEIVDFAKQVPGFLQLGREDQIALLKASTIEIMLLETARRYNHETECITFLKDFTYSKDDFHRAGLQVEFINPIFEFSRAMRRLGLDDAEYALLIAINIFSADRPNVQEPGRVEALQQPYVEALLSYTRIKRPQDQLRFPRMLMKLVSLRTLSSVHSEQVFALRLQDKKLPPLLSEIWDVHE
hcDAF12 ag: confirmation of H. contortus DAF-12 agonists; shares compounds with hcDAF-12 act; HEK293 hcDAF-12 lit1-tk-luc reporter, luminescence; % of Δ7-dafachronic acid response; activation, % at 6.8 µM; 61% of 3,400 active; AID 743032;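 active means mean activation across triplicate tests above the threshold derived from the earlier primary screen, cut at about 5.5% in these data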;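 further: 0% = DMSO only wells and 100% = 3 µM Δ7-dafachronic acid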
Numbers without * were called inactive; . = no result given. Sampled rows, rich in hits. Any-hit rate of the full collection: about 4.1%.

SMILES	ssDAF-12 act	DAX1 inh-1	DAX1 inh-2	hcDAF-12 act	hgDAF12 agonist	LXRb hcDAF ctr	hcDAF12 ag
O=C(Nc1nc(-c2cccs2)c(-c2cccs2)s1)C1CCCC1	-1.0	-0.3	-0.8	8.1*	4.5	-0.2	1.1
O=C1c2ccccc2NC(c2ccc(-c3cccs3)o2)N1O (stereo not drawn)	1.0*	2.4	2.5	7.1*	11.5*	1.1	6.0*
Cc1cc(O)c(C(=O)/C=C/c2ccc(Cl)cc2)c(=O)o1	0.5	0.9	1.1	13.2*	6.4	0.1	0.4
CCCn1c2ccc(C)cc2c2nnc(SCCN3CCCCC3)nc21	0.5	0.7	0.2	9.3*	0.1	-0.1	4.7
CC1Oc2ccccc2OC1C(=O)Nc1nccs1 (stereo not drawn)	0.8	1.1	1.1	3.4	6.6	.	.
Cn1c(=O)c(C(=O)NNC(=O)c2ccccc2F)c(O)c2ccccc21	0.1	-0.2	-0.5	3.3	2.8	.	.
CCN1Cc2nnn(Cc3ccccc3)c2-c2cc(F)ccc2S1(=O)=O	-0.6	0.0	.	-0.3	-0.4	.	.
O=C(c1ccc2nc(Cc3cccc(Cl)c3)oc2c1)N1CCC(O)CC1	-0.5	-0.3	0.3	0.1	-0.4	.	.
O=C(O)c1cccc(COc2cccc3ccccc23)c1	1.3*	3.4	-4.0	9.1*	12.8*	1.6	9.4*
CN1NC(=O)c2ccccc2NC1=S	-0.5	-0.6	.	1.2	-0.6	.	.
CCCCc1cc(=O)oc2cc(C)cc(OCC(=O)N3CCC(C(N)=O)CC3)c12	-0.7	-0.7	1.3	-0.6	0.9	.	.
O=C(O)c1cccc(N/N=C/c2cccc3ccccc23)c1	0.0	0.9	-2.7	7.5*	13.1*	2.5	11.3*
CCS(=O)(=O)N1CCN(Cc2c[nH]c3ccccc23)CC1	-0.5	0.8	-0.6	7.4*	8.9	-0.3	3.4
OCc1cc(Br)ccc1OCc1nc2ccccc2s1	.	.	1.0	.	.	.	.
COc1ccc(/C=N\n2nnc3ccccc32)cc1	0.9*	4.2*	-4.2	9.1*	8.3	1.4	7.7*
COc1ccc2c(C(=O)CN3CCSCC3)c[nH]c2c1	0.0	0.7	-0.2	6.6*	3.2	-0.1	3.6
O=C(Nc1ccc(Cl)cc1Cl)c1ccc2ncsc2c1	-0.3	1.6	2.7	1.6	7.8	.	.
COc1ccc(C(=O)c2ccccc2)c(O)c1	-1.3	-0.4	0.7	-0.9	1.0	.	.
O=C(N[C@H](Cc1ccccc1)C(=O)NCC1CCCO1)[C@H]1O[C@@H](n2ccc(=O)[nH]c2=O)[C@H](O)[C@@H]1O (stereo partly drawn)	-1.1	1.1	.	0.7	3.1	.	.
O=C(Nc1ccccc1F)c1cccc(C(=O)Nc2ccccc2F)c1	-0.8	0.2	-0.6	-1.5	-1.2	.	.
CC(C)(C)OC(=O)NCc1cc2c(cc1/C=C/S(=O)(=O)NC1CCCC1)OCO2	-1.2	-1.3	.	-4.1	0.9	.	.
CS(=O)(=O)OC12CCCN(C1)/C(=C/c1ccc(Cl)cc1)C2 (stereo not drawn)	-1.1	0.0	.	0.7	2.2	.	.
COc1ccc(CN2CN3Cc4cc(OC)ccc4C3CS2(=O)=O)cc1 (stereo not drawn)	-1.5	-1.5	.	-0.5	3.0	.	.
O=C(Nc1cccc(Cl)c1)c1ccccc1	-0.9	0.1	0.9	0.1	8.7	.	.
COCc1c(C(=O)Nc2ccc(Cl)cc2F)oc2ccccc12	-1.2	0.2	3.7	4.8	3.2	.	.
CC(NC(=O)CCC(=O)NC(C)c1ccccc1)c1ccccc1 (stereo not drawn)	-1.8	0.9	0.8	-1.7	0.1	.	.
COC(=O)CC(=O)CSc1nc2c(cc1C#N)CCCCC2	0.2	3.1	1.9	10.4*	11.3*	0.4	4.3
